PubChem BioAssay (Tox21)
Inconclusive results are not listed. A call without a number means that no potency is given here. Unmarked numbers belong to inactive results. Activity calls are given as the source filed them. Unless noted, the call rests on the fitted dose curve.

Key:
[1] = target: Peroxisome proliferator-activated receptor delta (Homo sapiens) (UniProt Q03181); test: qHTS assay to identify small molecule agonists of the peroxisome proliferator-activated receptor delta (PPARd) signaling pathway (AID 743212);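 further: HEK293H cells with PPARd UAS beta-lactamase reporter GeneBLAzer system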
Sequence of Peroxisome proliferator-activated receptor delta (Homo sapiens) (Q03181 whole entry, looked up): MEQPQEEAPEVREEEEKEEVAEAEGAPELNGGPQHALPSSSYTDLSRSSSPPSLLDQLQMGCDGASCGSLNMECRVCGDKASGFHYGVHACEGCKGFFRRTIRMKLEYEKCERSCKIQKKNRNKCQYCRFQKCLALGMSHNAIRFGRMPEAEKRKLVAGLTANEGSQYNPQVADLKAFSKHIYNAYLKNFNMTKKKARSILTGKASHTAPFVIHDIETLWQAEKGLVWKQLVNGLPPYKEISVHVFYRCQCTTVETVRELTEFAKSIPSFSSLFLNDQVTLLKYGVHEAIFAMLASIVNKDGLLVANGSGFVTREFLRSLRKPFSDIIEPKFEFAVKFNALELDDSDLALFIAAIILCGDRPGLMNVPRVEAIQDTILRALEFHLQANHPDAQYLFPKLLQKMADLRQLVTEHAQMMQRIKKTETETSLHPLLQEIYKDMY
Method in brief: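 Beta-lactamase reporter read by fluorescence (LiveBLAzer B/G FRET, 2 h, room temperature). Test agents, in DMSO, incubated at 37 C with PPARd-bla HEK293H cells.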

[2] = qHTS assay to identify small molecule antagonists of the peroxisome proliferator-activated receptor delta (PPARd) signaling pathway - cell viability counter screen (AID 743213; active means well fitted curve in the direction sought with a large enough effect in the repeat runs; an effect the other way counts as inactive or inconclusive; further: nearly all actives have a fitted effect of over 50% in size)
Method in brief: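 HEK293H cells with the PPARd UAS-bla reporter, co-treated 17 h at 37 C with compounds and L165041 (300 nM final), were lysed with CellTiter-Glo. Luminescence indicated viable cell content.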

[3] = target: Peroxisome proliferator-activated receptor delta (Homo sapiens) (UniProt Q03181); test: qHTS assay to identify small molecule antagonists of the peroxisome proliferator-activated receptor delta (PPARd) signaling pathway (AID 743215; active means well fitted inhibition curve with a large enough effect in the signal ratio in the repeat runs, not every such curve was filed as active; the % refers to the signal ratio;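 further: cells stimulated with agonist L165041 at 300 nM final during compound exposure; series mostly up to about 62 µM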)
Method in brief: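 Fluorescence from cleaved LiveBLAzer B/G FRET substrate (2 h, room temperature) reports PPARd-driven beta-lactamase in HEK293H UAS-bla cells. Cells had been treated 17 h at 37 C with compound plus 300 nM final L165041.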

[4] = target: Bile acid receptor (Homo sapiens) (UniProt Q96RI1); test: qHTS assay to identify small molecule antagonists of the farnesoid-X-receptor (FXR) signaling pathway (AID 743217; active means well fitted inhibition curve with a large enough effect in the signal ratio in the repeat runs, not every such curve was filed as active; the % refers to the signal ratio)
Sequence of Bile acid receptor (Homo sapiens) (Q96RI1 whole entry, looked up): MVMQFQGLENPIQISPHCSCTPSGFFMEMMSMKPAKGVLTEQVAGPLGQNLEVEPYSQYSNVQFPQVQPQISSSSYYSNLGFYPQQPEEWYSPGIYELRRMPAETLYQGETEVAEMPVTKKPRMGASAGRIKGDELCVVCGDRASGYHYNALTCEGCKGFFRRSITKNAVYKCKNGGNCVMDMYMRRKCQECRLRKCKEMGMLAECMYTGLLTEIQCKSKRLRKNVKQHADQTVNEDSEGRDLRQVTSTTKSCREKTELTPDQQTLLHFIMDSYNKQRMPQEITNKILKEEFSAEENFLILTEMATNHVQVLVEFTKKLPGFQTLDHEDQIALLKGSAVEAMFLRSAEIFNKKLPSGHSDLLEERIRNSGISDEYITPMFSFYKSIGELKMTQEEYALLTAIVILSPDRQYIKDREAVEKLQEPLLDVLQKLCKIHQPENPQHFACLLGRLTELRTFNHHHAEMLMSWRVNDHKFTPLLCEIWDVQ
Method in brief: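 FRET fluorescence after 2 h room-temperature LiveBLAzer loading gives the readout. Prior step: FXR-bla HEK 293T cells, seeded and incubated 5 h, received test compounds plus 50 uM final CDCA for 16 h at 37 °C.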

[5] = qHTS assay to identify small molecule agonists of the farnesoid-X-receptor (FXR) signaling pathway - cell viability counter screen (AID 743218; active means well fitted curve in the direction sought with a large enough effect in the repeat runs; an effect the other way counts as inactive or inconclusive; further: nearly all actives have a fitted effect of over 45% in size; further: potency means the concentration at half of the fitted maximal effect)
Method in brief: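 Readout: CellTiter-Glo luminescence, 30 min RT, multiplexed after the FXR-bla FRET reading. HEK 293T FXR-UAS-bla cells received compound 5 h post-plating and were incubated 16 h at 37 C.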

[6] = target: Bile acid receptor (Homo sapiens) (UniProt Q96RI1); test: qHTS assay to identify small molecule agonists of the farnesoid-X-receptor (FXR) signaling pathway (AID 743220; active means well fitted activation curve with a large enough effect in the signal ratio in the repeat runs, not every such curve was filed as active; the % refers to the signal ratio)
Method in brief: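 FXR-UAS-bla HEK 293T cells carrying a UAS-driven beta-lactamase reporter were plated for 5 h at 37C/5% CO2, then exposed to DMSO-dissolved Tox21 10K compounds for 16 h at 37C. A LiveBLAzer B/G FRET substrate was loaded for 2 h at room temperature before fluorescence reading.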

[7] = qHTS assay to identify small molecule antagonists of the farnesoid-X-receptor (FXR) signaling pathway - cell viability counter screen (AID 743221; active means well fitted cell-killing curve with a large enough effect in the repeat runs, not every such curve was filed as active; further: nearly all actives have a fitted effect of over 50% in size)
Method in brief: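 Cytotoxicity counter screen run in the FXR-bla reporter wells: HEK 293T cells exposed to compound with 50 uM (final) chenodeoxycholic acid for 16 h, 37 C, then viability measured by CellTiter-Glo luminescence after 30 min, room temperature.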

[8] = target: Vitamin D3 receptor (Homo sapiens) (UniProt P11473); test: qHTS assay to identify small molecule agonists of the vitamin D receptor (VDR) signaling pathway (AID 743222)
Sequence of Vitamin D3 receptor (Homo sapiens) (P11473 whole entry, looked up): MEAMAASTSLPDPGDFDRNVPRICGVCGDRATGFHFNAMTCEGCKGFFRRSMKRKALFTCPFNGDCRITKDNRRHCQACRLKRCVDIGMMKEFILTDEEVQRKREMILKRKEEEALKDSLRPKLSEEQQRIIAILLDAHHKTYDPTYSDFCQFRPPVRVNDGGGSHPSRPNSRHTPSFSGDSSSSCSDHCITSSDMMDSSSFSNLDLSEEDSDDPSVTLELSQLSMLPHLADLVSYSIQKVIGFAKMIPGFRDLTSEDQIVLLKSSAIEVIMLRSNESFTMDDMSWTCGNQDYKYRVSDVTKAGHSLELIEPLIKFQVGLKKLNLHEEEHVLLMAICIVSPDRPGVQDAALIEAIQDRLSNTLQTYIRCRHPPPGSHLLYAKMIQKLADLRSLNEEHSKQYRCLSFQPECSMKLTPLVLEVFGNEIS
Method in brief: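 Following 4 h attachment at 37C, VDR-bla cells (2,000 per well) received DMSO-dissolved compounds or controls. After 16 h incubation, LiveBLAzer B/G FRET substrate was added and fluorescence read 2 h later at room temperature.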

[9] = target: Vitamin D3 receptor (Homo sapiens) (UniProt P11473); test: qHTS assay to identify small molecule antagonists of the vitamin D receptor (VDR) signaling pathway (AID 743223; active means well fitted inhibition curve with a large enough effect in the signal ratio in the repeat runs, not every such curve was filed as active; the % refers to the signal ratio)
Method in brief: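 Antagonist mode: compound added to VDR-bla cells alongside agonist 1alpha,25-dihydroxyvitamin D3 (3 nM final), incubation 16 h at 37C. Read-out is LiveBLAzer FRET fluorescence, 2 h at room temperature.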

[10] = qHTS assay to identify small molecule agonists of the vitamin D receptor (VDR) signaling pathway - cell viability counter screen (AID 743224; active means well fitted curve in the direction sought with a large enough effect in the repeat runs; an effect the other way counts as inactive or inconclusive; further: series mostly up to about 63 µM; nearly all actives have a fitted effect of over 50% in size)
Method in brief: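 In parallel with the bla FRET readout, cytotoxicity toward VDR-bla cells after 16 h compound exposure was assessed by CellTiter-Glo, with luminescence recorded after a 30 min room-temperature incubation.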

[11] = qHTS assay to identify small molecule antagonists of the vitamin D receptor (VDR) signaling pathway - cell viability counter screen (AID 743225; active means well fitted curve in the direction sought with a large enough effect in the repeat runs; an effect the other way counts as inactive or inconclusive; further: nearly all actives have a fitted effect of over 50% in size)
Method in brief: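 Cytotoxicity counter screen read by CellTiter-Glo luminescence (30 min, room temperature) in the same wells as the VDR-bla antagonist readout. HEK 293T VDR-UAS-bla cells had 16 h at 37C with compound and 3 nM (final) 1-alpha,25-dihydroxyvitamin D3, then 2 h with FRET substrate.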

[12] = qHTS assay to identify small molecule agonists of the NFkB signaling pathway (AID 1159509; active means well fitted curve in the direction sought with a large enough effect in the signal ratio in the repeat runs, not every such curve was filed as active; the % refers to the signal ratio; further: series mostly up to about 61 µM)
Method in brief: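 Readout: FRET fluorescence, 405 nm excitation, 460/530 nm emission; beta-lactamase expression disrupts FRET. Cells: ME-180 stably carrying NF-kB-driven bla reporter. Compound exposure 5 hr, 37 C, 5% CO2.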

[13] = qHTS assay to identify small molecule agonists of the NFkB signaling pathway - cell viability counter screen (AID 1159515); further: series mostly up to about 61 µM; nearly all actives have a fitted effect of over 55% in size
Method in brief: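 Plate 2,000 NFkB-bla ME-180 cells/well; incubate overnight. Add compounds, 5 hr at 37 C. Add FRET substrate, 1.5 hr RT. Add CellTiter-Glo, 30 min RT; read luminescence.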

[14] = qHTS assay to identify small molecule agonists of the endoplasmic reticulum stress response signaling pathway (AID 1159516; active means well fitted activation curve with a large enough effect in the signal ratio in the repeat runs, not every such curve was filed as active; the % refers to the signal ratio)
Method in brief: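 Beta-lactamase expression from the ER stress response element in HeLa reporter cells is quantified with the LiveBLAzer B/G FRET substrate, read at 405 nm excitation after 2 hr at room temperature, following 5 hr compound treatment at 37 C.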

[15] = qHTS assay to identify small molecule agonists of the endoplasmic reticulum stress response signaling pathway - cell viability counter screen (AID 1159517)
Method in brief: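 Cytotoxicity of test compounds toward ESRE-bla HeLa cells was assessed after 5 hr exposure. The luminescent CellTiter-Glo signal was measured 30 min after reagent addition.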

[16] = qHTS assay to identify small molecule antagonists of the retinoid-related orphan receptor gamma (ROR-gamma) signaling pathway - cell viability counter screen (AID 1159520; active means well fitted curve in the direction sought with a large enough effect in the repeat runs; an effect the other way counts as inactive or inconclusive; further: nearly all actives have a fitted effect of over 50% in size)
Method in brief: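 Tet-on ROR gamma CHO cells (1,000/well) were plated 4 hr, given compounds in DMSO for 2 hr at 37 C, then induced with 1 uM final doxycycline for 16 hr. Viability was read as ATP by CellTiter-Glo luminescence after 30 min.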

[17] = target: Nuclear receptor ROR-gamma (Homo sapiens) (UniProt P51449); test: qHTS assay to identify small molecule antagonists of the retinoid-related orphan receptor gamma (ROR-gamma) signaling pathway (AID 1159521; active means well fitted curve in the direction sought with a large enough effect in the repeat runs; an effect the other way counts as inactive or inconclusive)
Method in brief: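 Antagonist read-out: drop in luminescence (ONE-Glo) from an RORE-LUC reporter in CHO cells with doxycycline-inducible ROR-gamma; 2 hr compound pretreatment, 1 uM doxycycline, 16 hr incubation at 37 C.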

[18] = qHTS assay to identify small molecule agonists of the AP-1 signaling pathway - cell viability counter screen (AID 1159525); further: nearly all actives have a fitted effect of over 55% in size
Method in brief: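 Each titration point was normalised to DMSO and tetra n-octyl ammonium bromide controls. The read was Cell Titer Glo luminescence after 30 min at RT, following 5 h compound exposure of ME-180 AP-1-bla cells at 37 °C.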

[19] = qHTS assay to identify small molecule agonists of the AP-1 signaling pathway (AID 1159526)
[20] = target: Retinoic acid receptor RXR-alpha (Homo sapiens) (UniProt P19793); test: qHTS assay to identify small molecule agonists of the RXR signaling pathway (AID 1159527); further: nearly all actives have a fitted effect of over 35% in size
Sequence of Retinoic acid receptor RXR-alpha (Homo sapiens) (P19793 whole entry, looked up): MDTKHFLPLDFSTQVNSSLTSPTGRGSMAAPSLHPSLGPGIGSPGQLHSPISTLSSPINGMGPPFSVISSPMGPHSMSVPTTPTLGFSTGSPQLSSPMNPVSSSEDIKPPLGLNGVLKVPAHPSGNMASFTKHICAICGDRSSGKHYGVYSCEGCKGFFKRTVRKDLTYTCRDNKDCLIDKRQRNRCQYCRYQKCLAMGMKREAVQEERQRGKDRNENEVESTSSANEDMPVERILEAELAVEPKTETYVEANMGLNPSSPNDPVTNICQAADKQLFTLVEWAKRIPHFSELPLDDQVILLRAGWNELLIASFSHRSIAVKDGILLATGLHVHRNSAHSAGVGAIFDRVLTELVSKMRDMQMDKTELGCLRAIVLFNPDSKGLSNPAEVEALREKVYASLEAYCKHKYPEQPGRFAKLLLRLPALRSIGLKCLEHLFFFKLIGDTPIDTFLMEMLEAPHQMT
Method in brief: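 Agonist-mode beta-lactamase reporter assay: HEK 293T RXR-alpha-UAS-bla cells treated 16 hr at 37 C with compounds, 9-cis retinoic acid as positive control. LiveBLAzer FRET substrate, 405 nm excitation, 460/530 nm emission.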

Row | Compound | outcome [1] | outcome [2] | outcome [3] | outcome [4] | Potency [5] | outcome [6] | outcome [7] | outcome [8] | outcome [9] | outcome [10] | outcome [11] | outcome [12] | outcome [13] | outcome [14] | outcome [15] | outcome [16] | outcome [17] | outcome [18] | outcome [19] | Potency [20]
1 | CCOC(=O)C(C)(C)C | inactive | inactive | inactive | inactive | inactive | inactive | inactive | inactive | inactive | inactive | inactive | inactive | inactive | inactive | inactive | inactive | inactive | inactive | inactive | inactive
2 | CCN(CCO)c1cccc(C)c1 | inactive | inactive | inactive | inactive | inactive | inactive | inactive | – | – | inactive | – | inactive | inactive | inactive | inactive | inactive | inactive | inactive | inactive | inactive
3 | Cc1ccccc1OCC1CO1 (configuration not stated) | inactive | inactive | inactive | inactive | – | inactive | inactive | inactive | – | inactive | inactive | inactive | inactive | inactive | inactive | inactive | inactive | inactive | inactive | inactive
4 | CC(C)(C)NCCO | inactive | inactive | inactive | – | inactive | – | inactive | inactive | inactive | inactive | inactive | inactive | inactive | inactive | inactive | inactive | inactive | inactive | inactive | inactive
5 | Cc1cccc(C(=O)O)c1[N+](=O)[O-] | inactive | inactive | inactive | – | inactive | – | inactive | inactive | – | inactive | inactive | inactive | inactive | inactive | inactive | inactive | inactive | inactive | inactive | inactive
6 | CCC(C)(C)C1CCC(=O)CC1 | inactive | inactive | inactive | – | inactive | – | inactive | inactive | inactive | inactive | inactive | inactive | inactive | inactive | inactive | inactive | inactive | inactive | inactive | inactive
7 | O=c1cc(O)c(Cl)c[nH]1 | inactive | inactive | inactive | inactive | inactive | inactive | inactive | inactive | inactive | inactive | inactive | inactive | inactive | inactive | inactive | inactive | inactive | inactive | inactive | inactive
8 | O=[Si]=O | inactive | inactive | inactive | – | inactive | – | inactive | inactive | inactive | inactive | inactive | inactive | inactive | inactive | inactive | inactive | inactive | inactive | inactive | inactive
9 | CC(C)COC(=O)CCCCC(=O)OCC(C)C | inactive | inactive | inactive | inactive | – | inactive | inactive | inactive | – | inactive | inactive | inactive | inactive | inactive | inactive | inactive | inactive | inactive | inactive | inactive
10 | O=C(c1ccc2c(c1)C(=O)OC2=O)c1ccc2c(c1)C(=O)OC2=O | inactive | inactive | inactive | inactive | inactive | inactive | inactive | inactive | – | inactive | inactive | inactive | inactive | inactive | inactive | inactive | inactive | inactive | inactive | inactive
11 | COC(/C=C(\C)CCC=C(C)C)OC | inactive | inactive | inactive | inactive | inactive | inactive | inactive | inactive | inactive | inactive | – | inactive | inactive | inactive | inactive | inactive | inactive | inactive | inactive | inactive
12 | CCN(CC)C(=O)C1CN2CCc3cc(OC)c(OC)cc3C2CC1OC(C)=O (configuration not stated) | inactive | inactive | inactive | inactive | 237 nM (active) | inactive | inactive | – | – | inactive | inactive | inactive | inactive | inactive | inactive | inactive | inactive | inactive | inactive | inactive
13 | Cc1oc(=O)oc1CN1CCN(c2cc3c(cc2F)c(=O)c(C(=O)O)c2n3C(C)S2)CC1 (configuration not stated) | inactive | inactive | inactive | – | inactive | – | inactive | inactive | inactive | inactive | inactive | inactive | inactive | inactive | inactive | inactive | inactive | inactive | inactive | inactive
14 | Cc1nc2n(c(=O)c1CCN1CCC(C(=O)c3ccc(F)cc3)CC1)CCS2 | inactive | inactive | inactive | inactive | inactive | inactive | – | inactive | inactive | inactive | inactive | inactive | inactive | inactive | inactive | inactive | inactive | inactive | inactive | inactive
